KCC2 mod: KCC2 (human) Cl- transport modulation; Q9H2X9; KCC2 cells, thallium flux FluoZin-2 fluorescence; B-score of Tl+ flux slope (higher = more flux/activation; lower = inhibition) at 10 µM; hit rate 2.2% among 190,000; AID 1456;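 active = thallium flux slope and its plate-corrected score both differing from the plate sample mean at a set confidence after two filtering rounds, in either direction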;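 note: slope of fluorescence scaled to starting intensity during 10 to 20 s after thallium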
S1P4 agonist: agonists of human S1P4 receptor; activation, % at 4.98 µM; hit rate 0.35% among 220,000; O95977; S1P4-expressing cell line, agonist reporter assay; in the data active = activation above about 11%;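 note: 0% = DMSO vehicle and 100% = reference agonist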
Target sequence (O95977 whole entry, looked up): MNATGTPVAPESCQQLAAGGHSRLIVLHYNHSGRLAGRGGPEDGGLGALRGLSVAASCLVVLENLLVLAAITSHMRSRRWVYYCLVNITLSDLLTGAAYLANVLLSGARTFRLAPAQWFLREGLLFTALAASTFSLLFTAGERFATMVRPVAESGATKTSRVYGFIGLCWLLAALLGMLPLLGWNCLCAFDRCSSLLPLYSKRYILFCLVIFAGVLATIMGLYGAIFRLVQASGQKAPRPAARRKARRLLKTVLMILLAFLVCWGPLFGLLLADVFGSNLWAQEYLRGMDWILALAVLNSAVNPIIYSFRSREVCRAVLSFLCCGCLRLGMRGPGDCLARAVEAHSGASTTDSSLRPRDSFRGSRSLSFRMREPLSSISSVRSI
ROMK mod: modulators of human ROMK potassium channel | P48048 | Tet-inducible ROMK, thallium flux fluorescence; actives lie on both sides | B-score at 10 µM | hit rate 2% among 130,000 | AID 1918;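 active = signal ratio slope over the read window, or its plate-corrected B-score, at least 3 SD from the plate mean, either direction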;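 note: B-score of the F/F0 ratio slope over 7 to 12 s after thallium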
Target sequence (P48048 whole entry, looked up): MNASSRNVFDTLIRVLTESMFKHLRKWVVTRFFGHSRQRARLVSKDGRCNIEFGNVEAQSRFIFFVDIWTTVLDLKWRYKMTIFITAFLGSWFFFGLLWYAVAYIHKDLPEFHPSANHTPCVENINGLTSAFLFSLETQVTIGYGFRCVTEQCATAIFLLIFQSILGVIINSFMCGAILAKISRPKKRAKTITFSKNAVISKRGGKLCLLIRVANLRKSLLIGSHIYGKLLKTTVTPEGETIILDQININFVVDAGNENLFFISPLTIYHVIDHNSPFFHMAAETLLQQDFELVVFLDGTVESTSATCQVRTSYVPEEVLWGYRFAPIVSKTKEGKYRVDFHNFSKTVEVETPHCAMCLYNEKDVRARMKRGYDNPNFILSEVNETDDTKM
RAM network inh: yeast RAM network inhibition; inhibition, % at 50 µM; S. cerevisiae dse1pr::URA3 reporter, 5-FOA growth OD615, 2 d; analog-sensitive cbk1-as2 kinase mutant strain; hit rate 1.8% among 190,000;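 active = inhibition above a set limit, 3 SD over mean compound inhibition, cut at about 8.4% in these data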;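 note: 0% = DMSO-only wells with no growth and 100% = 10 µM 1-NA-PP1 full growth; inhibition rescues growth on 5-FOA so higher OD means more RAM inhibition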
S1P4 antag: antagonists of human S1P4 receptor | S1P4-expressing cells, antagonist mode, reporter read-out | inhibition, % at 4.98 µM | O95977 | hit rate 0.26% among 220,000; in the data active = inhibition above about 29%;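 note: 0% = wells stimulated with agonist and 100% = vehicle wells without agonist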
S1P3 antagonist: blocks the human S1P3 receptor; AID 485; hit rate 0.27% among 170,000; inhibition, % at 4.98 µM; Q99500; CHO S1P3 NFAT-BLA reporter, FRET fluorescence, antagonist mode;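 active = inhibition above the plate cutoff, the mean inhibition of test wells on that plate plus 3 SD, cut at about 28% in these data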;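 note: cells challenged with S1P at its EC80 of 0.8 µM; blue over green emission ratio from cleaved BLA substrate after 4 h stimulation; 0% = S1P-stimulated wells and 100% = unstimulated DMSO-only wells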
KCC2 secondary: KCC2 (human) modulation, secondary assay; shares compounds with KCC2 mod; HEK293-KCC2, thallium flux, FluoZin2 fluorescence; active compounds read high; normalised thallium flux (F/F0 slope) at 10 µM; hit rate 15% among 3,700; AID 1713;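 active = thallium flux slope above the same plate's solvent-only control mean plus 3 SD; inconclusive = the two replicate wells disagree; inactive = no significant difference from solvent-only control wells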
KCC2 bumet counter: thallium flux persisting under bumetanide in KCC2 cells, counter-screen secondary assay. shares compounds with KCC2 mod. hit rate 49% among 3,700. normalized thallium flux at 10 µM. HEK293-KCC2 + bumetanide/ouabain, thallium flux FluoZin2; active compounds read high;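 active = thallium entry rate above the same plate's blocked-transporter control wells by more than 3 SD; inconclusive = the two repeat wells disagree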;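 note: raw slope of fluorescence over initial fluorescence between 10 and 20 s after thallium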
KCC2 sec2: confirmation of human KCC2 transport modulators. shares compounds with KCC2 mod. normalized thallium flux at 10 µM. hit rate 23% among 3,700. HEK293-KCC2, thallium flux FluoZin2 fluorescence; actives lie on both sides; F/F0 rise rate, 10–20 s post-thallium;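 active = thallium flux slope more than 3 SD above or below the plate's solvent-only control mean, mostly below; inconclusive = the two repeat wells disagreed; inactive = no significant shift from solvent-only controls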;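 note: raw slope with 0.1% DMSO as baseline and bumetanide as block control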
HEK counter1: parental HEK flux effect, counter-screen. AID 1716. thallium flux rate (normalised fluorescence) at 10 µM. shares compounds with KCC2 mod. HEK293 parental cells, thallium flux FluoZin2, ouabain; baseline-ratio fluorescence slope, 10–20 s after thallium. hit rate 46% among 3,700;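 active = thallium flux rate significantly above the same plate's solvent-only control wells, beyond their mean plus 3 SD; inconclusive = the two replicate wells gave conflicting results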
KCC2 ouabain: KCC2 (human) modulation, ouabain retest. shares compounds with KCC2 mod. HEK293-KCC2, thallium flux FluoZin2 fluorescence; bidirectional: low = inhibitor, high = activator. raw Tl+ flux slope (below DMSO = inhibition, above = activation) at 10 µM. hit rate 48% among 3,700;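 active = thallium flux slope beyond 3 SD from same-plate DMSO control mean in most replicates, usually higher, sometimes lower; inconclusive = repeat tests gave conflicting results; inactive = no significant difference from controls in most replicates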;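 note: slope of initial-normalized fluorescence between seconds 10 and 20 after thallium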
HEK293 Tl flux2: parental HEK flux effect, counter-screen 2; shares compounds with KCC2 mod; HEK293 parental, thallium flux FluoZin-2 fluorescence slope; thallium flux slope at 10 µM; hit rate 33% among 3,700;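 active = thallium flux slope above the same plate's solvent-control mean plus 3 SD in both duplicate wells; inconclusive = duplicate wells that disagreed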;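 note: run without ouabain in cells lacking the KCC2 cotransporter; slope of fluorescence scaled to its starting value between 10 and 20 s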
The depositor's hits bear a star; ? = inconclusive; · = no result given. Most compounds without a hit are left out; they make up all but 5.1% or so of the library.

SMILES | KCC2 mod | S1P4 agonist | ROMK mod | RAM network inh | S1P4 antag | S1P3 antagonist | KCC2 secondary | KCC2 bumet counter | KCC2 sec2 | HEK counter1 | KCC2 ouabain | HEK293 Tl flux2
Cc1ccc(SC/C(O)=C(\C#N)c2nc3ccccc3s2)cc1 | -2.3 | -1 | · | 7 | -8 | -56 | · | · | · | · | · | ·
CCCCSc1nc2c(cc1C#N)CCC2 | 1.5 | -1 | 0.064 | 4 | -10 | 6 | · | · | · | · | · | ·
Clc1ccc(-c2nnc3sc(Cc4cccs4)nn23)c(Cl)c1 | · | -1 | -1.4 | 3 | -1 | · | 0.0086 | 0.0073 | 0.034 | 0.0068 | 0.018* | 0.011*
O=C(CCCc1c[nH]c2ccccc12)NCc1ccc2c(c1)OCO2 | -4.5* | 0 | 0.6 | 1 | -2 | · | 0.0068 | 0.0065 | 0.028 | 0.0065 | ? | 0.0098
O=C1CC(O)(C(F)(F)F)Oc2c1ccc1ccccc21 (stereo unspecified) | 46* | 0 | · | 0 | 0 | -8 | 0.0088 | 0.077* | 0.065* | 0.059* | 0.067* | 0.061*
O=c1ccc(N=Nc2ccccc2)ccc1O | 151* | 0 | · | · | -2 | 7 | 0.012* | 0.12* | 0.12* | 0.11* | 0.12* | 0.11*
Fc1cc(F)c2nc(Nc3nc4cc5c(cc4s3)OCO5)sc2c1 | 8.5* | 1 | -0.42 | 1 | -21 | -5 | 0.0079 | 0.017* | 0.036 | 0.013* | 0.026* | 0.016*
CSCCC(NS(=O)(=O)c1ccccc1F)C(=O)NC(C)c1ccccc1 (stereo unspecified) | -0.64 | 0 | -0.48 | 1 | -10 | -4 | · | · | · | · | · | ·
O=C(O)c1cc(-c2cccc(Cl)c2)nc2nc(N3CCCCC3)sc12 | -4.2* | 1 | 0.64 | 1 | -10 | 3 | 0.009 | 0.0058 | 0.034 | 0.0075 | 0.017* | 0.01
O=C(CSc1nccc2ccccc12)N1CCN(c2ccccn2)CC1 | -3.3* | 0 | · | 1 | 2 | 6 | 0.0066 | 0.0045 | 0.027 | 0.0076 | 0.015* | 0.01
CCOc1ccc2nc(NC(=O)c3ccc(OCC4CCCO4)cc3)sc2c1 (stereo unspecified) | -0.37 | 0 | · | 6 | -11 | 21 | · | · | · | · | · | ·
CCOc1ccccc1NC(=S)N(CCCN1CCOCC1)Cc1cn(C)c2ccccc12 | -4.7* | 1 | -1.8 | 2 | -15 | 1 | 0.0073 | 0.0047 | 0.029 | ? | 0.019 | 0.011
CCCN(CCC)C(=O)C[n+]1cccc(/C=N/O)c1 | -0.096 | -1 | 1.1 | 0 | -8 | -3 | · | · | · | · | · | ·
Clc1ccc(OCc2nnc(-c3ccccc3Br)o2)cc1 | · | -1 | · | 6 | -8 | -7 | · | · | · | · | · | ·
Cc1cccc(N2CCN(C(=O)Cc3ccc(-n4c(=O)[nH]c5ccsc5c4=O)cc3)CC2C)c1 (stereo unspecified) | 0.045 | 0 | · | 1 | -17 | -14 | · | · | · | · | · | ·
O=C(Nc1nnc(-c2ccccn2)o1)c1cccc(Cl)c1 | 11* | -2 | 0.067 | 1 | -5 | -20 | 0.0066 | 0.015* | 0.038 | 0.021* | 0.027* | 0.022*
Cc1cc(C)c(S(C)(=O)=O)c(Oc2cccc(C(F)(F)F)c2)n1 | -0.68 | -1 | -0.17 | 0 | 9 | -6 | · | · | · | · | · | ·
CC(=O)c1cccc(NC(=S)NC(=O)c2ccc(Cl)cc2)c1 | 5.5* | 1 | · | 4 | -3 | 5 | 0.0059 | 0.016* | 0.031 | 0.011* | ? | ?
CCOCCCNC(=O)NC(=O)CN1CCN(S(=O)(=O)c2ccc3c(c2)OCCO3)CC1 | -0.034 | 0 | 0.25 | 1 | -5 | -20 | · | · | · | · | · | ·
CCCc1nc(SC)[nH]c(=O)c1C | 0.29 | 0 | · | · | 10 | -24 | · | · | · | · | · | ·
CCCCNC(=O)CC1Nc2ccccc2NC1=O (stereo unspecified) | -0.51 | 2 | · | 0 | -4 | -42 | · | · | · | · | · | ·
COc1ccc(OC)c(C(=O)COC(=O)c2c(OC)cccc2OC)c1 | 0.74 | 0 | · | 1 | -13 | 9 | · | · | · | · | · | ·
O=C1CCC(=O)N1c1ccc(-c2nc3ccccc3s2)cc1 | 0.41 | 0 | 0.95 | 3 | -4 | -6 | · | · | · | · | · | ·
O=C(CSc1ccc(-c2ccc(F)cc2)nn1)N1CCCCC1 | -5.3* | -1 | 0.63 | 1 | 8 | 25 | 0.0063 | 0.005 | 0.026 | 0.0075 | 0.014* | 0.01
O=C(N/N=C/c1ccc(-c2ccccc2)o1)c1ccccc1O | 80* | 1 | · | · | 3 | 4 | 0.025* | 0.092* | 0.032 | 0.035* | 0.052* | 0.013*
SMILES | KCC2 mod | S1P4 agonist | ROMK mod | RAM network inh | S1P4 antag | S1P3 antagonist | KCC2 secondary | KCC2 bumet counter | KCC2 sec2 | HEK counter1 | KCC2 ouabain | HEK293 Tl flux2
CCOC(=O)c1c(-c2ccccc2)csc1NC(=O)CSc1nnnn1C | -4.7* | 0 | · | 8 | 3 | -14 | 0.0054 | 0.0043 | 0.028 | 0.0076 | ? | ?
NC(=S)c1cc2cc(Cl)ccc2oc1=O | 0.46 | 0 | -0.54 | · | 6 | 1 | · | · | · | · | · | ·
COc1ccc(N(C(=O)CCC(=O)Nc2cc(C)on2)C(C(=O)NC2CCCC2)c2ccco2)cc1 (stereo unspecified) | 0.78 | 0 | -0.16 | 3 | -14 | -23 | · | · | · | · | · | ·
Cc1ccc(-c2nn(-c3ccccc3)cc2/C=C(\C#N)C(=O)NCc2ccccc2)cc1 | 1.2 | -1 | 0.28 | 6 | -4 | 7 | · | · | · | · | · | ·
O=C(COc1ccc2ccccc2c1)N/N=C/c1ccccn1 | -3.8* | 2 | -1 | 0 | 3 | -20 | 0.0048 | 0.0051 | 0.025* | 0.007 | ? | 0.01
O=C(Nc1cccc(C(F)(F)F)c1)c1ccccc1NC(=O)C1CCCCC1 | 0.18 | 0 | · | 3 | -12 | -1 | · | · | · | · | · | ·
Fc1ccc(-c2nn3c(C4COc5ccccc5O4)nnc3s2)cc1 (stereo unspecified) | -4.5* | 1 | · | 3 | -1 | -6 | 0.0055 | 0.0045 | 0.03 | 0.0079 | 0.019 | 0.011
Cc1cc(C)c2nc(N3CCC(C(=O)N4CCCC4)CC3)sc2c1 | · | 1 | -1.6 | -1 | 7 | -3 | ? | 0.0057 | 0.034 | 0.0041 | 0.015* | 0.011
O=C(NCCN=C1NS(=O)(=O)c2ccccc21)c1ccncc1 | 7* | -3 | -0.041 | 2 | 6 | · | 0.011 | 0.0058 | 0.032 | ? | 0.022 | 0.01
